Sfp inh: Sfp phosphopantetheinyl transferase inhibition; Q9F4F7; Biochemical Sfp PPTase activity, qHTS; Potency, µM, most hits filed as inhibitors; hit rate 3.5% among 310,000; AID 1490;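 also: the enzyme is Sfp with the accession as filed and its product quenches rhodamine fluorescence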
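After 15 min at room temperature with compound, 15 nM Sfp received 5 uM rhodamine-CoA plus 12.5 uM BHQ-2-ybbR (50 mM Hepes pH 7.6, 10 mM MgCl2). Rate came from the fluorescence difference over 30 min, ex 525/em 598 nm.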
TDP1 block: TDP1 (human) enzyme inhibition | Q9NUW8 | recombinant TDP1, AlphaScreen DNA substrate cleavage | Potency, µM (doses to about 130 µM), hits mostly inhibitors | hit rate 0.28% among 350,000; also: nearly all actives have a fitted effect of over 40% in size
Target sequence (Q9NUW8 whole entry, looked up): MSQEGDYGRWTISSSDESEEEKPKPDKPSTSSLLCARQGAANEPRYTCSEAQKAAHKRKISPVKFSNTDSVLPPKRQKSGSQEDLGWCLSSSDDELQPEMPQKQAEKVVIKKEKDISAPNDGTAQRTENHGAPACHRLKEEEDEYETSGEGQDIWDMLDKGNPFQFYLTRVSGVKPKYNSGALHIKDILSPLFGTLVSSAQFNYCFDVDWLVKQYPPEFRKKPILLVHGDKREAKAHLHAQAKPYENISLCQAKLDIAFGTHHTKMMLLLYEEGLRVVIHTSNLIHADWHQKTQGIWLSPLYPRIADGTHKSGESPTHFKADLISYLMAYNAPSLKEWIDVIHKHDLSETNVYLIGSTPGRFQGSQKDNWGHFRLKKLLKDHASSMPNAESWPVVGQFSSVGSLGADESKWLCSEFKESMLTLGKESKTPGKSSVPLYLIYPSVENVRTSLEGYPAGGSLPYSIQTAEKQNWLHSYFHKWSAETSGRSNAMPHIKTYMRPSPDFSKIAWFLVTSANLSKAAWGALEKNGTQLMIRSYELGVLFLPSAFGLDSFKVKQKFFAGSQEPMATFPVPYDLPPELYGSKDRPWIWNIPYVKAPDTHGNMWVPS
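Steps: enzyme plus compound, 15 min RT; add biotin/phosphotyrosine-FITC oligonucleotide (15 nM final), react 5 min; add donor/acceptor beads (10 ug/ml final), 10 min; read AlphaScreen. Tdp1 at 1 nM final.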
HP1b binding inh: inhibitors of HP1-beta chromodomain binding to methylated histone tails. P83916. AlphaScreen HP1-beta / biotin-H3K9me3 peptide binding. Potency, µM (top dose mostly 114 µM), most hits filed as inhibitors. hit rate 0.56% among 390,000. AID 540317; also: nearly all actives have a fitted effect of over 70% in size
Target sequence (P83916 whole entry, looked up): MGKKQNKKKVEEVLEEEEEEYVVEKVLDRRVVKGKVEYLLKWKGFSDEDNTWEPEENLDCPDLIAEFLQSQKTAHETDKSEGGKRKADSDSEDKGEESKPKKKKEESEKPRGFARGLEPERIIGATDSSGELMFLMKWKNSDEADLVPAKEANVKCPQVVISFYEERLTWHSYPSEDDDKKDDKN
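AlphaScreen: HP1-beta (50 nM) preformed 30 min with biotin-H3(1-18)K9me3 peptide (50 nM) in PBS pH 7.4, 0.01% Tween-20. Compound added for 30 min at RT, then streptavidin donor/nickel chelate acceptor beads (10 ug/mL) for 30 min.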
JMJD2A Tudor: blocks the human JMJD2A Tudor domain | O75164 | AID 504339 | AlphaScreen JMJD2A-Tudor / H3K4me3 peptide binding | Potency, µM (doses to about 114 µM), usual class: inhibitors | hit rate 4.4% among 390,000; also: nearly all actives have a fitted effect of over 50% in size
BAZ2B block: blocks human BAZ2B; Q9UIF8; Potency, µM (titrated, usually from 114 µM), usual class: inhibitors; AlphaScreen BAZ2B-H3K14Ac peptide displacement; hit rate 4.4% among 360,000; also: nearly all actives have a fitted effect of over 60% in size
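Protein-peptide AlphaScreen: BAZ2B 50 nM, b-H3K14Ac 50 nM, 1x PBS pH 7.4 + 0.01% Tween-20. Preincubation 30 min RT; cpd 30 min RT (top 110 uM); beads 20 min RT, light-protected.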
G9a inh-1: blocks human histone lysine methyltransferase G9a; Q96KQ7; G9a H3K9 monomethylation, AlphaScreen, 2 h; Potency, µM (titrated, usually from 102 µM), usual class: inhibitors; hit rate 8.8% among 350,000; AID 504332; also: nearly all actives have a fitted effect of over 75% in size
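Quantitative HTS format: methyltransferase activity on a biotin-tagged H3K9 peptide is measured by AlphaScreen, using a rabbit anti-monomethyl-H3K9 antibody with streptavidin donor and anti-IgG acceptor beads. Final levels are 20 nM enzyme, 500 nM peptide, 20 uM SAM; 2 h RT.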
Sfp PPTase conf: Sfp phosphopantetheinyl transferase inhibition, confirmation; shares compounds with Sfp inh; Sfp PPTase enzymatic assay, qHTS titration; Potency, µM (series often up to 114 µM), most hits filed as inhibitors; hit rate 79% among 380; AID 2701
Sfp gel assay: Blocks Sfp PPTase activity, gel read-out | shares compounds with Sfp inh | purified Sfp, gel-based phosphopantetheinylation read-out | Potency, µM, actives largely listed as inhibitors | hit rate 20% among 210 | AID 2707;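 active = potency below 100 µM; inconclusive = dose-dependent response but potency above 100 µM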;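 also: potency is an IC50 for inhibitors of Sfp transfer activity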
G9a inh-2: confirmation of human histone methyltransferase G9a inhibitors; G9a H3K9 monomethylation, AlphaScreen, 2 h; Potency, µM, hits mostly inhibitors; shares compounds with JMJD2A Tudor; hit rate 89% among 370; also: nearly all actives have a fitted effect of over 65% in size
Of the large screens only hits and unclear results are named; the others gave an inactive call (follow-up assays come after a bar, where shown). Only some compounds are listed: those with a hit (about 12% of all), similar ones and a draw of the others. Unless noted, calls follow the shape of the dose curve; as a rule, active = well fitted curve in the direction sought with a large enough effect; inconclusive = small, poorly fitted or top-dose-only effect, or another doubt; inactive = no such curve, though single readings can be large; an effect the other way counts as inactive or inconclusive.

COc1ccc(NC(=S)N(CCC(C)C)C2CCN(C(C)C)CC2)cc1Cl	Sfp inh 4µM, G9a inh-1 5µM (no result: TDP1 block) | Sfp PPTase conf 1.9µM
CCCC(=O)Nc1ccc(-c2csc(NNC(C)=O)n2)cc1	Sfp inh 5µM, G9a inh-1 35µM | Sfp PPTase conf inconclusive | Sfp gel assay inconclusive
Nc1nc(NCC2CCC(CNS(=O)(=O)c3cccc4ccccc34)CC2)nc2ccccc12 (stereo not drawn)	Sfp inh 28µM, G9a inh-1 25µM (no result: HP1b binding inh, JMJD2A Tudor, BAZ2B block) | Sfp PPTase conf 47µM | Sfp gel assay 56µM
O=C(/C=C/c1ccccc1)Nc1cccc(S(=O)(=O)Nc2ccccc2F)c1	Sfp inh 4µM, HP1b binding inh inconclusive, JMJD2A Tudor 45µM, BAZ2B block 45µM, G9a inh-1 1.6µM | Sfp PPTase conf 3.7µM
O=C(c1ccc(-c2ccc([N+](=O)[O-])cc2)o1)N1CCCCC1	Sfp inh 16µM, JMJD2A Tudor inconclusive, BAZ2B block inconclusive, G9a inh-1 inconclusive | Sfp PPTase conf 19µM | Sfp gel assay inconclusive
CCC1CCc2c(sc(NC(=O)c3cnccn3)c2C(N)=O)C1 (stereo not drawn)	Sfp inh 10µM, HP1b binding inh inconclusive, JMJD2A Tudor inconclusive, G9a inh-1 3.5µM (no result: TDP1 block) | Sfp PPTase conf 8.3µM
COC(=O)c1sc(NC(=O)c2cc(-c3ccccc3)nc3ccccc23)c(C#N)c1C	Sfp inh 0.63µM, HP1b binding inh 7.9µM, G9a inh-1 inconclusive | Sfp PPTase conf 8.3µM
N#C/C(=C/c1ccc(N2CCCCCC2)o1)c1ccc(Cl)cc1	Sfp inh 5µM, JMJD2A Tudor 40µM, BAZ2B block 45µM, G9a inh-1 7.9µM | Sfp PPTase conf 19µM
COc1ccccc1C(=O)Nc1ccnn1C1CCN(CCC(C)c2ccc(C)o2)CC1 (stereo not drawn)	Sfp inh 50µM, G9a inh-1 7.1µM | Sfp PPTase conf 19µM
N#CCc1nn(-c2ccccc2)c2ncnc(N)c12	none (no result: G9a inh-1)
NNC(=O)Cn1nc(-c2ccccc2)c2ccccc2c1=O	none (no result: TDP1 block)
Cc1nc(NCc2ccccc2)c2nc(-c3ccccc3)n(CCN3CCCC3)c2n1	none (no result: HP1b binding inh, JMJD2A Tudor, BAZ2B block, G9a inh-1)
Cc1nc(-c2ccc(F)cc2)c(CC(=O)N(C)CC(=O)Nc2ccccc2Br)s1	none (no result: Sfp inh, TDP1 block)
CC(=O)Nc1sc(NC(=O)c2ccccc2)nc1-c1cccs1	none
Cc1nc(-c2cc(-c3nc(-c4ccc(C(C)(C)C)cc4)no3)no2)cs1	Sfp inh 40µM | Sfp PPTase conf 15µM | Sfp gel assay inactive
CCC1CCc2c(sc(NC(=O)c3ccco3)c2C(N)=O)C1 (stereo not drawn)	JMJD2A Tudor inconclusive
Cc1ccc(N(CC(O)CN2CCCCC2)S(=O)(=O)c2ccccc2[N+](=O)[O-])cc1 (stereo not drawn)	none
Cc1ccc(C(=O)CSc2nnc3c4ccccc4nc(Cc4ccccc4)n23)cc1	Sfp inh 8.9µM | Sfp PPTase conf inconclusive | Sfp gel assay inactive
CC(=O)N1c2ccc(S(=O)(=O)N3CCC(C(=O)Nc4cccc(Cl)c4)CC3)cc2CC1C (stereo not drawn)	none
Cc1ccccc1CCNC(=O)c1ccc2c(c1)c(C)c(C)n2Cc1ccccc1	none (no result: Sfp inh)
O=C1CN(CC(=O)N2CCOCC2)c2ccccc2O1	Sfp inh 3.5µM, BAZ2B block inconclusive (no result: HP1b binding inh, JMJD2A Tudor) | Sfp PPTase conf inactive
CC(=O)C1=C(C)OC(N)=C(C#N)C1c1cc2cccc(C)c2nc1Cl (stereo not drawn)	G9a inh-1 inconclusive
CCS(=O)(=O)c1nc(S(=O)(=O)c2ccc(Cl)cc2)c(NCc2ccc(Cl)cc2)s1	none (no result: Sfp inh)
O=C1CC(NCc2ccc(F)cc2)C(=O)N1c1ccccc1 (stereo not drawn)	none
CC(=O)CCc1oc2ccc(NC(C)=O)cc2c1-c1ccc(C)o1	Sfp inh 13µM, JMJD2A Tudor inconclusive, BAZ2B block inconclusive, G9a inh-1 13µM | Sfp PPTase conf 15µM | Sfp gel assay inactive
CCOc1ccc(CNC(=S)Nc2ccccc2)cc1Cl	none (no result: G9a inh-1)
Cc1ccc(NCc2ccc(O)c3ncccc23)cc1	Sfp inh 3.5µM, HP1b binding inh inconclusive, JMJD2A Tudor 8.9µM, G9a inh-1 5µM | Sfp PPTase conf inconclusive
CCCCOC(=O)c1ccc(NC(=O)c2csnn2)cc1	none (no result: Sfp inh)
CCCS(=O)(=O)N1CCC(n2c(C)nc3cccnc32)CC1	none (no result: Sfp inh)
CC/C(O)=C(/C#N)c1nnc2n1CCCCC2	Sfp inh 14µM, JMJD2A Tudor 28µM, BAZ2B block 79µM, G9a inh-1 inconclusive | Sfp PPTase conf inactive | Sfp gel assay inactive
Cc1ccc(-c2nc3cnccn3c2Nc2ccccc2)o1	Sfp inh 4.5µM, HP1b binding inh inconclusive, JMJD2A Tudor inconclusive, G9a inh-1 7.9µM | Sfp PPTase conf 3.3µM
O=[N+]([O-])c1ccc2nc(-c3ccc(Cl)cc3)[nH]c2c1	Sfp inh 0.35µM, G9a inh-1 40µM | Sfp PPTase conf inactive | Sfp gel assay 56µM
CCC1CC2(C)NC(=O)c3c(sc4c3CC(C)(C)OC4)N2C1=O (stereo not drawn)	Sfp inh 16µM, HP1b binding inh inconclusive, G9a inh-1 32µM | Sfp PPTase conf 19µM
N#C/C(=C/c1ccc(N2CCCCC2)o1)c1cccc(F)c1	Sfp inh 2.8µM, HP1b binding inh inconclusive, JMJD2A Tudor 45µM, BAZ2B block 40µM, G9a inh-1 2.5µM | Sfp PPTase conf 21µM | Sfp gel assay 19µM
COc1ccc(OC)c(-c2noc(N3CCN(c4ccc(Cl)cc4)CC3)n2)c1	JMJD2A Tudor inconclusive (no result: Sfp inh)
COc1ccc(N(C)C(=O)NCc2noc3ccc(C)cc23)c(OC)c1	none (no result: Sfp inh)
OC(CN1CCNCC1)Cn1c2ccc(Br)cc2c2cc(Br)ccc21 (stereo not drawn)	Sfp inh 35µM (no result: HP1b binding inh, JMJD2A Tudor, BAZ2B block, G9a inh-1) | Sfp PPTase conf inactive | Sfp gel assay inactive
CC(=O)[C@@H]1[C@@H]2C(=O)N(C3CCCCC3)C(=O)[C@@H]2C2c3ccccc3C=CN21 (stereo partly drawn)	BAZ2B block inconclusive (no result: HP1b binding inh, JMJD2A Tudor)
COc1cccc(CNc2ccc(N3CCC(C)CC3)cc2)c1OC	Sfp inh 10µM, JMJD2A Tudor 20µM, BAZ2B block 40µM, G9a inh-1 inconclusive | Sfp PPTase conf inconclusive | Sfp gel assay inactive | G9a inh-2 2
CC1=C(c2ccc(C)c(C)c2)S(=O)(=O)N(Cc2ccc(C(=O)NCc3ccc(C)cc3)cc2)C1=O	none (no result: Sfp inh)

From PubChem BioAssay
